Data as given in PubChem BioAssay (NCI).
This is part of a sample that, as a whole, favours compounds with a hit. Of some 83,000 tested, about 20% had one in any assay.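 Each cell line was grown in a 96-well plate and treated with one concentration of compound for 48 hours. Values below 10 were considered active.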 Values without a mark were called inactive. Active and inactive are the calls of the source.

Tests used:
Assay in all cases: NCI-60 one-dose screen, 48 h (100 = growth as untreated, 0 = no growth, -100 = all killed)
Details in all cases: 10 µM unless noted
SK-MEL-2 melanoma = system: SK-MEL-2 melanoma
SN12C renal = system: SN12C renal
UO-31 renal = system: UO-31 renal
TK-10 renal = system: TK-10 renal
ACHN renal = system: ACHN renal
A498 renal = system: A498 renal
CCRF-CEM leukemia = system: CCRF-CEM leukemia
MOLT-4 leukemia = system: MOLT-4 leukemia
SR leukemia = system: SR leukemia
RPMI-8226 leukemia = system: RPMI-8226 leukemia
OVCAR-8 ovarian = system: OVCAR-8 ovarian
OVCAR-5 ovarian = system: OVCAR-5 ovarian
OVCAR-4 ovarian = system: OVCAR-4 ovarian
SK-OV-3 ovarian = system: SK-OV-3 ovarian
IGROV1 ovarian = system: IGROV1 ovarian
OVCAR-3 ovarian = system: OVCAR-3 ovarian
HS 578T breast = system: HS 578T breast
NCI/ADR-RES ovarian = system: NCI/ADR-RES ovarian
T-47D breast = system: T-47D breast

| Compound | growth (SK-MEL-2 melanoma) | growth (SN12C renal) | growth (UO-31 renal) | growth (TK-10 renal) | growth (ACHN renal) | growth (A498 renal) | growth (CCRF-CEM leukemia) | growth (MOLT-4 leukemia) | growth (SR leukemia) | growth (RPMI-8226 leukemia) | growth (OVCAR-8 ovarian) | growth (OVCAR-5 ovarian) | growth (OVCAR-4 ovarian) | growth (SK-OV-3 ovarian) | growth (IGROV1 ovarian) | growth (OVCAR-3 ovarian) | growth (HS 578T breast) | growth (NCI/ADR-RES ovarian) | growth (T-47D breast) |
| --- | --- | --- | --- | --- | --- | --- | --- | --- | --- | --- | --- | --- | --- | --- | --- | --- | --- | --- | --- |
| CC(=O)[C@@H]1CC[C@]2(C(=O)O)CC[C@]3(C)[C@H](CC[C@@H]4[C@@]5(C)Cc6c([nH]c7ccccc67)C(C)(C)[C@@H]5CC[C@]43C)[C@@H]12 | 79.5% | 69.3% | 48.6% | 63.6% | 46.5% | 61.7% | 62.9% | 49.6% | 73.5% | 43.2% | 62.7% | 101% | 65.7% | 86.6% | 86.8% | 54.1% | 73.2% | 67.6% | 65.5% |
| CCCCc1nc(Cl)c(C2CC(c3ccc(Cl)cc3)=NN2c2cc(Cl)cc(Cl)c2)[nH]1 (configuration not stated) | 96% | 45.4% | 52.7% | 94.2% | 14.2% | 84% | 51.6% | 24.6% | 61.8% | 90.9% | 68.5% | 94.2% | 63.5% | 92.4% | 71.1% | 65.9% | 59.6% | 78.8% | 75% |
| Cc1cc(C)c(NC(=O)c2sc3nc4c(cc3c2N)CCCCCC4)c(C)c1 | 34.6% | 68.3% | 67.3% | 74.2% |  | 19.9% | 32.8% | 36.3% | 23.3% | 66.3% | 73.9% | 95.3% | 73.7% | 44.6% | 61.2% | 15.8% | 47.6% | 48.1% | 44.5% |
| CCN(CC)c1ccc2c(c1)Oc1nc(N)c(C#N)c(N)c1C2Sc1ccc(OC)cc1 (configuration not stated) | -61.2% (active) | 4.18% (active) | -44.7% (active) | 23.1% | 32.2% | 106% | 0.612% (active) | 2.47% (active) | -9.3% (active) | -28.3% (active) | 5.24% (active) | 51.9% | 46.2% | 34% | -3.83% (active) | -15.1% (active) | 19.7% | 46.9% | 51.8% |
| CNc1cccc2c1C(=O)c1cccc(N)c1C2=O | 63.7% | 91% | 62.1% | 25.8% | 72.2% | 65% | 20.5% | 29.4% | 9.01% (active) | 38.9% | 64.5% | 73.8% | 57.6% | 60.5% | 67.5% | 32.2% | 19.4% | 85% | 45.9% |
| O=c1[nH]c(-c2cccc(F)c2)cc2cc(F)ccc12 | 67.4% | 49.3% | 55.8% | 58.5% | 47% |  | 13.6% | 21.9% | 22.5% | 22.5% | 30.2% | 48.4% | 63.4% | 26.1% | 40.1% | -11.9% (active) | 34.7% | 6.86% (active) | 49.8% |
| N#Cc1c(-c2ccc(Cl)cc2)cc(-c2cc3ccccc3o2)nc1SCC(=O)c1ccc(Cl)cc1 | 91% | 94.2% | 79.8% | 139% | 86.9% | 111% | 106% | 95.1% | 80.2% | 83.6% | 104% | 88.4% | 104% | 103% | 71.5% | 104% | 96.3% | 97.9% | 108% |
| O=C1Nc2ccc(Cl)cc2/C1=N/c1nc(-c2ccc(Cl)cc2)cs1 | -2.56% (active) | 17.3% | 24.6% | -15.5% (active) | 11.9% | -2.57% (active) | 8.26% (active) | 2.22% (active) | 3.05% (active) | -2.3% (active) | 3.67% (active) | 26.2% | 34.9% | 1.76% (active) | 16.6% | -13.6% (active) | 13.7% | 57.7% | -3.94% (active) |
| CCCn1c2cc(OCc3cn(-c4ccc(Cl)cc4)nn3)ccc2c2ccnc(C)c21 | 87% | 34.2% | 46.4% | 113% | 34.3% | 76.2% | 56.8% | 57.1% | -32.4% (active) | 23.3% | 49.9% | 78% | 55.5% | 73.9% | 74% | 59.3% | 75% | 66.3% | 52.2% |
| CCN1CCC[C@H]1c1cc(O)c2c(c1OC)C[C@H]1C[C@H]3[C@H](N)C(=O)C(C(N)=O)=C(O)[C@@]3(O)C(=O)C1=C2O | -43.9% (active) | -3.68% (active) | -5.6% (active) | -8.12% (active) | -2.88% (active) | -14.7% (active) | 1.43% (active) | -16.8% (active) | -18.8% (active) | -18.8% (active) | -0.399% (active) | 4.81% (active) | -0.794% (active) | -1.89% (active) | -5.97% (active) | 2.36% (active) | -3.05% (active) | 9.29% (active) | -8.2% (active) |
| COc1ccc(N(C)c2nc(Cl)nc3ccn(C)c23)cc1 | 19.3% | 23% | 45% | 67.7% | 21.9% | -9.23% (active) |  | 9.94% (active) | 11.3% | 6.35% (active) | 0.816% (active) | 30.6% | 36.6% | 7.76% (active) | 26.1% | -12.3% (active) | 36.8% | 3.41% (active) | 74.9% |
| O=C1c2ccccc2C(=O)c2c1oc1c2c(=O)[nH]c2ccc(Cl)cc21 | 31.8% | -26.3% (active) | -54.9% (active) | -42.1% (active) | -14.2% (active) | 80.4% | 29% | 18.4% | 33.7% | 4.83% (active) |  | 52.7% | -42% (active) | 1.64% (active) | -3.63% (active) | -68.4% (active) | -7.55% (active) | 22.3% | -58.1% (active) |
| Cc1cccc(C)c1NCc1nnc(-c2ccc(O)cc2)o1 | 104% | 102% | 85.5% | 104% | 98.6% | 107% | 94.8% | 108% | 119% | 95.5% | 107% | 95.5% | 99% | 114% | 99.9% | 99.4% | -4.35% (active) | 96.8% | 91.5% |
| c1ccc2c3c([nH]c2c1)C(c1ccc(C2NCCc4c2[nH]c2ccccc42)cc1)NCC3 (configuration not stated) | -13% (active) | 41.6% | -0.102% (active) | 63.4% | -73.1% (active) | 116% | -16.7% (active) | -62% (active) | -51.5% (active) | -40.3% (active) | -41.4% (active) | 77% | 23.5% | 49.1% | 25.8% | -65.3% (active) | -16.8% (active) | 63.1% | -59% (active) |
